# Several values for one entry are separate records, joined by “and”; a condition that tells them apart may be missing. Equal entries are not always repeated. Hit rate of the full screen: of about 5,500 compounds, about 2,000 (36%) were called active. Inconclusive results (about 18%) are left out. The list shows a part of the results. Unmarked numbers belong to inactive results. No stated cut-off is given here; in the data, active means normalized growth mostly below about 0.91 (no sharp cut-off); inconclusive means no clear call, values can overlap the other calls; inactive means mostly above about 0.92.
# Experiment: chemical genetic growth profiling, strain panel (AID 1159580);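 further: tested at 20 µM; growth read once vehicle control cultures reached saturation at 30 °C; 1 = growth at the plate median or of vehicle wells; lower values mean less growth of the strain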
# Conditions: growth OD
# [1] = S. cerevisiae deletion strains, locus YHR030C, strain SLT2, active compounds read low
# [2] = S. cerevisiae deletion strains, locus YHR079C, strain IRE1, active compounds read low
# [3] = S. cerevisiae deletion strains, locus YJL095W, strain BCK1, active compounds read low
# [4] = S. cerevisiae deletion strains, locus YJR066W, strain TOR1, active compounds read low
# [5] = S. cerevisiae deletion strains, locus YLR113W, strain HOG1, active compounds read low
# [6] = S. cerevisiae deletion strains, locus YNL183C, strain NPR1, active compounds read low
# [7] = S. cerevisiae deletion strains, locus YOR231W, strain MKK1, active compounds read low
# [8] = S. cerevisiae deletion strains, locus YPL256C, strain CLN2, active compounds read low
structure (smiles),measurement,setting,value
CSc1ccc(/C=C/[N+](=O)[O-])cc1,normalized growth,"S. cerevisiae deletion strains, locus YAL013W, strain DEP1, active compounds read low",0.0558 (active)
same,normalized growth,"S. cerevisiae deletion strains, locus YBR229C, strain ROT2, active compounds read low",0.0536 (active)
same,normalized growth,"S. cerevisiae deletion strains, locus YCL061C, strain MRC1, active compounds read low",0.0551 (active)
same,normalized growth,"S. cerevisiae deletion strains, locus YDL101C, strain DUN1, active compounds read low",0.0652 (active)
same,normalized growth,"S. cerevisiae deletion strains, locus YDL134C, strain PPH21, active compounds read low",0.0471 (active)
same,normalized growth,"S. cerevisiae deletion strains, locus YDR150W, strain NUM1, active compounds read low",0.582 (active)
same,normalized growth,"S. cerevisiae deletion strains, locus YEL061C, strain CIN8, active compounds read low",0.0542 (active)
same,normalized growth,"S. cerevisiae deletion strains, locus YGR052W, strain FMP48, active compounds read low",0.131 (active)
same,normalized growth,"S. cerevisiae deletion strains, locus YGR078C, strain PAC10, active compounds read low",0.0514 (active)
same,normalized growth,[1],0.0754 (active) and 0.122 (active)
same,normalized growth,[2],0.176 (active)
same,normalized growth,"S. cerevisiae deletion strains, locus YHR082C, strain KSP1, active compounds read low",0.118 (active)
same,normalized growth,"S. cerevisiae deletion strains, locus YHR087W, strain rtc3, active compounds read low",0.0549 (active)
same,normalized growth,[3],0.126 (active)
same,normalized growth,"S. cerevisiae deletion strains, locus YJR043C, strain POL32, active compounds read low",0.0504 (active)
same,normalized growth,[4],0.114 (active)
same,normalized growth,"S. cerevisiae deletion strains, locus YJR075W, strain HOC1, active compounds read low",0.0722 (active)
same,normalized growth,"S. cerevisiae deletion strains, locus YKL171W, strain NNK1, active compounds read low",0.104 (active)
same,normalized growth,"S. cerevisiae deletion strains, locus YKL190W, strain CNB1, active compounds read low",0.0461 (active)
same,normalized growth,"S. cerevisiae deletion strains, locus YKL203C, strain TOR2, active compounds read low",0.107 (active)
same,normalized growth,"S. cerevisiae deletion strains, locus YLR039C, strain RIC1, active compounds read low",0.0613 (active)
same,normalized growth,"S. cerevisiae deletion strains, locus YLR058C, strain SHM2 (second series), active compounds read low",0.0502 (active)
same,normalized growth,"S. cerevisiae deletion strains, locus YLR085C, strain ARP6, active compounds read low",0.0653 (active)
same,normalized growth,[5],0.179 (active)
same,normalized growth,"S. cerevisiae deletion strains, locus YLR262C, strain YPT6, active compounds read low",0.0583 (active)
same,normalized growth,"S. cerevisiae deletion strains, locus YML094W, strain GIM5, active compounds read low",0.0645 (active)
same,normalized growth,"S. cerevisiae deletion strains, locus YMR219W, strain ESC1, active compounds read low",0.0483 (active)
same,normalized growth,"S. cerevisiae deletion strains, locus YMR263W, strain SAP30, active compounds read low",0.0556 (active)
same,normalized growth,"S. cerevisiae deletion strains, locus YNL153C, strain GIM3, active compounds read low",0.0516 (active)
same,normalized growth,[6],0.138 (active)
same,normalized growth,"S. cerevisiae deletion strains, locus YNL207W, strain RIO2, active compounds read low",0.0972 (active)
same,normalized growth,"S. cerevisiae deletion strains, locus YNL298W, strain CLA4 (second series), active compounds read low",0.0614 (active)
same,normalized growth,"S. cerevisiae deletion strains, locus YNL322C, strain KRE1, active compounds read low",0.0528 (active)
same,normalized growth,"S. cerevisiae deletion strains, locus YNR030W, strain Alg12, active compounds read low",0.0591 (active)
same,normalized growth,"S. cerevisiae deletion strains, locus YOL006C, strain TOP1, active compounds read low",0.068 (active)
same,normalized growth,"S. cerevisiae deletion strains, locus YOR119C, strain RIO1, active compounds read low",0.119 (active)
same,normalized growth,[7],0.133 (active)
same,normalized growth,"S. cerevisiae deletion strains, locus YPL055C, strain LGE1, active compounds read low",0.0721 (active)
same,normalized growth,"S. cerevisiae deletion strains, locus YPL241C, strain CIN2, active compounds read low",0.0816 (active)
same,normalized growth,[8],0.17 (active)
same,normalized growth,"S. cerevisiae deletion strains, locus YPR135W, strain CTF4, active compounds read low",0.202 (active)
same,normalized growth,"S. cerevisiae strains, strain wild type, active compounds read low",0.0455 (active)
CC(=O)Nc1ccc(S(=O)(=O)c2ccc(NC(C)=O)cc2)cc1,normalized growth,"S. cerevisiae deletion strains, locus YAL021C, strain ccr4, active compounds read low",1.03
same,normalized growth,"S. cerevisiae deletion strains, locus YAL026C, strain drs2, active compounds read low",1.02
same,normalized growth,"S. cerevisiae deletion strains, locus YAL030W, strain snc1, active compounds read low",1.02
same,normalized growth,"S. cerevisiae deletion strains, locus YBL061C, strain skt5, active compounds read low",1.02
same,normalized growth,"S. cerevisiae deletion strains, locus YBR009C, strain hhf1, active compounds read low",0.997
same,normalized growth,"S. cerevisiae deletion strains, locus YBR023C, strain chs3, active compounds read low",1.01
same,normalized growth,"S. cerevisiae deletion strains, locus YBR171W, strain sec66, active compounds read low",1.02
same,normalized growth,"S. cerevisiae deletion strains, locus YBR231C, strain swc5, active compounds read low",1.02
same,normalized growth,"S. cerevisiae deletion strains, locus YBR279W, strain paf1, active compounds read low",1.01
same,normalized growth,"S. cerevisiae deletion strains, locus YCL011C, strain gbp2, active compounds read low",1.01
same,normalized growth,"S. cerevisiae deletion strains, locus YCL016C, strain dcc1, active compounds read low",0.995
same,normalized growth,"S. cerevisiae deletion strains, locus YCL069W, strain vba3, active compounds read low",1.02
same,normalized growth,"S. cerevisiae deletion strains, locus YCR088W, strain abp1, active compounds read low",1.01
same,normalized growth,"S. cerevisiae deletion strains, locus YDL005C, strain med2, active compounds read low",1.01
same,normalized growth,"S. cerevisiae deletion strains, locus YDL040C, strain nat1, active compounds read low",1.02
same,normalized growth,"S. cerevisiae deletion strains, locus YDR001C, strain nth1, active compounds read low",1.02
same,normalized growth,"S. cerevisiae deletion strains, locus YDR069C, strain doa4, active compounds read low",1.02
same,normalized growth,"S. cerevisiae deletion strains, locus YDR137W, strain rgp1, active compounds read low",1.03
same,normalized growth,"S. cerevisiae deletion strains, locus YDR159W, strain sac3, active compounds read low",0.97
same,normalized growth,"S. cerevisiae deletion strains, locus YDR195W, strain ref2",1.02
same,normalized growth,"S. cerevisiae deletion strains, locus YDR297W, strain sur2, active compounds read low",1.01
same,normalized growth,"S. cerevisiae deletion strains, locus YDR334W, strain swr1, active compounds read low",1.02
same,normalized growth,"S. cerevisiae deletion strains, locus YDR335W, strain msn5, active compounds read low",1.01
same,normalized growth,"S. cerevisiae deletion strains, locus YDR392W, strain spt3, active compounds read low",0.998
same,normalized growth,"S. cerevisiae deletion strains, locus YEL003W, strain gim4, active compounds read low",1.02
same,normalized growth,"S. cerevisiae deletion strains, locus YEL037C, strain rad23, active compounds read low",1.02
same,normalized growth,"S. cerevisiae deletion strains, locus YEL061C, strain CIN8 (second series), active compounds read low",1.02
same,normalized growth,"S. cerevisiae deletion strains, locus YER015W, strain faa2, active compounds read low",1.02
same,normalized growth,"S. cerevisiae deletion strains, locus YER016W, strain bim1, active compounds read low",0.996
same,normalized growth,"S. cerevisiae deletion strains, locus YER111C, strain swi4, active compounds read low",1.01
same,normalized growth,"S. cerevisiae deletion strains, locus YER155C, strain BEM2 (second series), active compounds read low",1.04
same,normalized growth,"S. cerevisiae deletion strains, locus YFR010W, strain ubp6, active compounds read low",1.01
same,normalized growth,"S. cerevisiae deletion strains, locus YGL167C, strain pmr1, active compounds read low",1.01
same,normalized growth,"S. cerevisiae deletion strains, locus YGL173C, strain kem1, active compounds read low",1.02
same,normalized growth,"S. cerevisiae deletion strains, locus YGL227W, strain vid30, active compounds read low",1.01
same,normalized growth,"S. cerevisiae deletion strains, locus YGL240W, strain doc1, active compounds read low",1.02
same,normalized growth,"S. cerevisiae deletion strains, locus YGL253W, strain hxk2, active compounds read low",1
same,normalized growth,"S. cerevisiae deletion strains, locus YHR013C, strain ard1, active compounds read low",1.03
same,normalized growth,"S. cerevisiae deletion strains, locus YHR027C, strain rpn1, active compounds read low",1.01
same,normalized growth,[1],1.07
same,normalized growth,[2],1.09
same,normalized growth,"S. cerevisiae deletion strains, locus YHR142W, strain chs7, active compounds read low",1.02
same,normalized growth,"S. cerevisiae deletion strains, locus YJL092W, strain hpr5, active compounds read low",1
same,normalized growth,"S. cerevisiae deletion strains, locus YJL095W, strain BCK1 (second series), active compounds read low",1.01
same,normalized growth,[3],1.01
same,normalized growth,"S. cerevisiae deletion strains, locus YJL115W, strain asf1, active compounds read low",1.02
same,normalized growth,"S. cerevisiae deletion strains, locus YJL129C, strain trk1, active compounds read low",0.999
same,normalized growth,"S. cerevisiae deletion strains, locus YJL154C, strain vps35, active compounds read low",1.02
same,normalized growth,"S. cerevisiae deletion strains, locus YJL164C, strain tpk1, active compounds read low",1
same,normalized growth,"S. cerevisiae deletion strains, locus YJL166W, strain qcr8, active compounds read low",1.02
same,normalized growth,"S. cerevisiae deletion strains, locus YJL187C, strain SWE1, active compounds read low",1.01
same,normalized growth,[4],0.988
same,normalized growth,"S. cerevisiae deletion strains, locus YKL160W, strain elf1, active compounds read low",1.01
same,normalized growth,"S. cerevisiae deletion strains, locus YKR026C, strain gcn3, active compounds read low",0.999
same,normalized growth,"S. cerevisiae deletion strains, locus YKR091W, strain srl3, active compounds read low",1.01
same,normalized growth,"S. cerevisiae deletion strains, locus YLL001W, strain dnm1, active compounds read low",1.01
same,normalized growth,"S. cerevisiae deletion strains, locus YLL026W, active compounds read low",1.01
same,normalized growth,"S. cerevisiae deletion strains, locus YLL041C, strain sdh2, active compounds read low",0.997
same,normalized growth,"S. cerevisiae deletion strains, locus YLR027C, strain aat2, active compounds read low",1
same,normalized growth,[5],0.972
same,normalized growth,"S. cerevisiae deletion strains, locus YLR221C, strain rsa3, active compounds read low",0.987
same,normalized growth,"S. cerevisiae deletion strains, locus YLR258W, strain gsy2, active compounds read low",1.02
same,normalized growth,"S. cerevisiae deletion strains, locus YLR262C, strain YPT6 (second series), active compounds read low",1.04
same,normalized growth,"S. cerevisiae deletion strains, locus YLR320W, strain mms22, active compounds read low",1.03
same,normalized growth,"S. cerevisiae deletion strains, locus YLR342W, strain FKS1, active compounds read low",1.01
same,normalized growth,"S. cerevisiae deletion strains, locus YLR357W, strain rsc2, active compounds read low",1.01
same,normalized growth,"S. cerevisiae deletion strains, locus YLR370C, strain arc18, active compounds read low",1.01
same,normalized growth,"S. cerevisiae deletion strains, locus YLR384C, strain iki3, active compounds read low",1.01
same,normalized growth,"S. cerevisiae deletion strains, locus YML120C, strain ndi1, active compounds read low",1.03
same,normalized growth,"S. cerevisiae deletion strains, locus YMR058W, strain fet3, active compounds read low",1.01
same,normalized growth,"S. cerevisiae deletion strains, locus YMR125W, strain sto1, active compounds read low",1.01
same,normalized growth,"S. cerevisiae deletion strains, locus YMR129W, active compounds read low",1.02
same,normalized growth,"S. cerevisiae deletion strains, locus YMR205C, strain PFK2, active compounds read low",1.01
same,normalized growth,"S. cerevisiae deletion strains, locus YMR231W, strain pep5, active compounds read low",1.01
same,normalized growth,"S. cerevisiae deletion strains, locus YNL071W, strain lat1, active compounds read low",1.02
same,normalized growth,[6],0.971
same,normalized growth,"S. cerevisiae deletion strains, locus YNL209W, strain ssb2, active compounds read low",1.01
same,normalized growth,"S. cerevisiae deletion strains, locus YNL248C, strain rpa49, active compounds read low",1.02
same,normalized growth,"S. cerevisiae deletion strains, locus YNL322C, strain KRE1 (second series), active compounds read low",1.01
same,normalized growth,"S. cerevisiae deletion strains, locus YNR049C, strain mso1, active compounds read low",1.01
same,normalized growth,"S. cerevisiae deletion strains, locus YOR001W, strain rrp6, active compounds read low",1.02
same,normalized growth,"S. cerevisiae deletion strains, locus YOR070C, strain gyp1, active compounds read low",1.01
same,normalized growth,"S. cerevisiae deletion strains, locus YOR080W, strain dia2, active compounds read low",1.02
same,normalized growth,"S. cerevisiae deletion strains, locus YOR083W, strain WHI5, active compounds read low",0.979
same,normalized growth,"S. cerevisiae deletion strains, locus YOR106W, strain vam3, active compounds read low",1.02
same,normalized growth,[7],1.05
same,normalized growth,"S. cerevisiae deletion strains, locus YOR265W, strain rbl2, active compounds read low",1.01
same,normalized growth,"S. cerevisiae deletion strains, locus YOR270C, strain vph1, active compounds read low",1.02
same,normalized growth,"S. cerevisiae deletion strains, locus YOR290C, strain snf2, active compounds read low",1.01
same,normalized growth,"S. cerevisiae deletion strains, locus YPL051W, strain arl3, active compounds read low",1.01
same,normalized growth,"S. cerevisiae deletion strains, locus YPL078C, strain atp4, active compounds read low",1.02
same,normalized growth,"S. cerevisiae deletion strains, locus YPL106C, strain sse1, active compounds read low",1.02
same,normalized growth,"S. cerevisiae deletion strains, locus YPL240C, strain hsp82, active compounds read low",1
same,normalized growth,[8],1.08

# — PubChem BioAssay AID1159580 (chemical genetic matrix, 2015)
